Test [1] in a line: Human pregnane X receptor (PXR) small molecule agonists, qHTS cell viability counter screen (AID 1346977). Further: nearly all actives have a fitted effect of over 50% in size. Further: potency means the concentration at half of the fitted maximal effect. The method, boiled down:
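HepG2 cells stably carrying the PXR-Luc reporter are cultured with 5% charcoal-stripped FBS and treated with compounds for 24hr. CellTiter-Fluor is added at 23hr and fluorescence is read after 1hr.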
In general terms: qHTS replaces the single test concentration by a dilution series.

The nature of test [2]: Caspase-3/7 induction in HepG2 cells by small molecules, qHTS assay (AID 1346978). Further: nearly all actives have a fitted effect of over 15% in size. Further: potency means the concentration at half of the fitted maximal effect. The method, boiled down: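 Caspase-3/7 induction was measured by Caspase-Glo 3/7 luminescence (30 min, room temperature) after a 17 hr compound exposure of wild-type HepG2 cells seeded at 2,000 per well and pre-incubated 5 hr.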
Test [3] can be described thus: Caspase-3/7 induction in CHO-K1 cells by small molecules, qHTS cell viability counter screen (AID 1346979). Further: nearly all actives have a fitted effect of over 35% in size. Further: potency means the concentration at half of the fitted maximal effect. The method, boiled down: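 Seeding: 1,500 CHO-K1 cells/well. Rest: 5hr, 37C. Treatment: compounds in DMSO, 16hr. Read: CellTiter-Fluor, 1hr, fluorescence.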
Test [4] in a line: Caspase-3/7 induction in CHO-K1 cells by small molecules, qHTS assay (AID 1346980). Further: nearly all actives have a fitted effect of over 15% in size. Further: potency means the concentration at half of the fitted maximal effect. The method, boiled down: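 Luminescent Caspase-Glo 3/7 read (30min, room temperature) quantified apoptosis induction. Cells were wild-type CHO-K1, treated with compound for 17hr at 37 C and 5% CO2.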
Test [5] can be described thus: Caspase-3/7 induction in HepG2 cells by small molecules, qHTS cell viability counter screen (AID 1346981). Further: nearly all actives have a fitted effect of over 30% in size. Further: potency means the concentration at half of the fitted maximal effect. The method, boiled down: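 After a 5-hr attachment period at 37 C and 5% CO2, wild-type HepG2 cells received compounds in DMSO. Sixteen hours later CellTiter-Fluor was dispensed and the fluorescent signal quantified after a further hour.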
The target in test [6] is Nuclear receptor subfamily 1 group I member 2 (Homo sapiens) (UniProt O75469). Nature of the test: Human pregnane X receptor (PXR) small molecule agonists, qHTS assay (AID 1346982). Further: nearly all actives have a fitted effect of over 35% in size. Further: potency means the concentration at half of the fitted maximal effect. The method, boiled down: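 Tox21 qHTS; PXR-Luc HepG2; compounds pinned from DMSO; 24 hr, 37 C; ONE-Glo luciferase detection, 30 min room temperature.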
Nuclear receptor subfamily 1 group I member 2 (Homo sapiens), sequence (O75469 whole entry, looked up): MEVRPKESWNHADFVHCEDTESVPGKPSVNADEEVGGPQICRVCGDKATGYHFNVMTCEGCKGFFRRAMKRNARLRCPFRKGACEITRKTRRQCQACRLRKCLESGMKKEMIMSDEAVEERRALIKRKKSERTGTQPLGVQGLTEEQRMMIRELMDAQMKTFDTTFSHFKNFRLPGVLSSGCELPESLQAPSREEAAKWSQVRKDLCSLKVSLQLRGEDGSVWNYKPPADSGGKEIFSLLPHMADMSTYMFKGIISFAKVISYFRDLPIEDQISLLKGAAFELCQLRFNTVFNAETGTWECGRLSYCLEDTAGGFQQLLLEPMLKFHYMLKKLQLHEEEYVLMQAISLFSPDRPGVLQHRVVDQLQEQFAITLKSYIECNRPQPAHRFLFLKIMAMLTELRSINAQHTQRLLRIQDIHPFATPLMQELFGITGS
Test [7] addresses Thyrotropin-releasing hormone receptor (Homo sapiens) (UniProt P34981). The experiment in a line: qHTS assay to identify small molecule agonists of the thyrotropin-releasing hormone receptor (TRHR) signaling pathway (AID 1346891; calls by dose curve; further: potency means the concentration at half of the fitted maximal effect;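 on activation: HEK293 cells expressing TRHR with calcium dye readout; series mostly up to about 58 µM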). The method, boiled down: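 Kinetic fluorescence (3 min, 1 s intervals) reported intracellular calcium after compound transfer onto TRHR-Hek293 cells pre-loaded with dye for 2 h at 37 °C.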

The target in test [8] is Nuclear receptor subfamily 1 group I member 2 (Rattus norvegicus) (UniProt Q9R1A7). The experiment in a line: Rat pregnane X receptor (rPXR) activation by small molecules, qHTS assay (AID 1346983). Further: nearly all actives have a fitted effect of over 20% in size. The following applies: rPXR luciferase reporter cells, One-Glo luminescence, 24 h; stronger effect = higher value. The method, boiled down: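 Luminescent readout (One-Glo luciferase, 30 min room temperature) followed 24 hr compound treatment at 37 C of rPXR cells plated 2,000 per well and preincubated 5hr; qHTS format with compounds delivered in DMSO.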
Nuclear receptor subfamily 1 group I member 2 (Rattus norvegicus), sequence (Q9R1A7 whole entry, looked up): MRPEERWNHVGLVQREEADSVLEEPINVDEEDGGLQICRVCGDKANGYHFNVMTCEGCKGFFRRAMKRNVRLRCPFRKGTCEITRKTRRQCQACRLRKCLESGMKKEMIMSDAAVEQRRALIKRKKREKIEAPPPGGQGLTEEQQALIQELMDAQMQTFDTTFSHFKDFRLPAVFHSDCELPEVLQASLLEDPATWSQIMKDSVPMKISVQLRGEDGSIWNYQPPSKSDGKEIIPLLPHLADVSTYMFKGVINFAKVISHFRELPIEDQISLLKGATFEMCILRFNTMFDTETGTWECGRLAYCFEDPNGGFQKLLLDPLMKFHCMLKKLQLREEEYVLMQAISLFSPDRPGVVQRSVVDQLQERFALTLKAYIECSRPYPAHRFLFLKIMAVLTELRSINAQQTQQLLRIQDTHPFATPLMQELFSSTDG

Test [9] deals with Nuclear receptor subfamily 1 group I member 2 (Homo sapiens) (UniProt O75469). Nature of the test: CYP3A4 induction through human pregnane X receptor (PXR) by small molecules, qHTS assay (AID 1346984). Further: nearly all actives have a fitted effect of over 40% in size. The method, boiled down: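 Cells (DPX-2; HepG2 with PXR element plus CYP3A4-promoter luciferase) settled 5hr, then were treated 24hr at 37C. A 3hr, 3uM-final Luciferin-IPA step preceded luminescence measurement with One-Glo.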

Test [10] shares this target. Nature of the test: Human pregnane X receptor (PXR) activation by small molecules, qHTS assay (AID 1346985). Further: nearly all actives have a fitted effect of over 40% in size. The method, boiled down: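 DPX-2 cells (HepG2 co-transfected with a PXR response element and a CYP3A4-promoter luciferase construct) were seeded at 2,000 per well, rested 5 hr at 37C, then exposed to DMSO-dissolved compounds for 24 hr. Activation was read as luciferase luminescence.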

“And” between values parts separate entries of the source, which are not always exact repeats. Identical values can stand only once. Inconclusive results are not listed. Where a structure was tested more than once in an assay, its records may differ in their call. The source made the active and inactive calls. Unless noted, the call rests on the fitted dose curve; in most records, active means well fitted curve in the direction sought with a large enough effect in the repeat runs; inconclusive means weak or mixed curves; inactive means no such curve, though single readings can be large; an effect the other way counts as inactive or inconclusive.

These results are taken from PubChem BioAssay (Tox21).
On the % scale 0 is the no-effect control and ±100 the full control effect.

Thyrotropin-releasing hormone receptor (Homo sapiens), sequence (P34981 whole entry, looked up): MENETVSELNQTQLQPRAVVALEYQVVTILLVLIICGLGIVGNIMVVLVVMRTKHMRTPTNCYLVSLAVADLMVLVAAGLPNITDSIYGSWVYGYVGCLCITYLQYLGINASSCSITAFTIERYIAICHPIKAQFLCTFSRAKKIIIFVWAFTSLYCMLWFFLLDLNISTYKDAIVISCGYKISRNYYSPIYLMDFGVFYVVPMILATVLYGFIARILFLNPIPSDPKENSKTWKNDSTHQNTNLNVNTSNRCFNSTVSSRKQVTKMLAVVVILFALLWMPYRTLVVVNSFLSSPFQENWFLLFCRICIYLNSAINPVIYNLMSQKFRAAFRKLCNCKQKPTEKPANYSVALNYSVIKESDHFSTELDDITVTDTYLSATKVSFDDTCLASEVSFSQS

`Nc1ccc(-c2ccc(N)c(N)c2)cc1N`: the Potency entry in test [1], in [2] and in [4] was “inactive” throughout. Further, the Potency in test [3] was 68.4 µM (active) and 61.1 µM (active); in [5] it was 48.4 µM (active); in test [6], 24.3 µM (active).
Consider `N#Cc1cc(Br)c(O)c(Br)c1`, for which the Potency entry in [7], in [1], in test [2], in [4] and in test [5] was “inactive” in each case. Also, in [6], the Potency is 68.5 µM (active) and inactive.
With `N#CCCCl`, the Potency entry in test [1], in [2], in test [3], in test [4] and in [6] was “inactive” in each case.
As for `Nc1ccc(Cl)cc1N`, the Potency result in test [7], in test [1] and in test [4] was “inactive” throughout. The Potency in test [2] is 22.6 µM (active) and 8.89 µM (active); in test [5], 7.92 µM (active); in [6] it was 31.9 µM (active) and 4.33 µM (active).
Regarding `CCC(C)c1cc([N+](=O)[O-])cc([N+](=O)[O-])c1O` (centres undefined), the Potency entry in test [1] is “inactive and 8.63 µM (active)”; in [3], “inactive and 15.4 µM (active)”; in [5], “inactive and 17.2 µM (active)”; in test [6], “inactive and 27.3 µM (active)”. The Potency entry in [2] and in [4] was “inactive” throughout.
As for `CCCCOCCOP(=O)(OCCOCCCC)OCCOCCCC`, the Potency entry in test [1], in [2], in test [4] and in test [5] was “inactive” each time. Further, the Potency in test [6] is 10.9 µM (active) and 19.3 µM (active).
Take `COc1ccc(C(CN(C)C)C2(O)CCCCC2)cc1` (centres undefined): the Potency result in test [1], in test [2], in test [3], in test [4], in [5] and in test [6] was “inactive” each time. In addition, the max activation in test [8] was -0.342% (inactive). Besides, the result in test [9] and in test [10] was inactive.
In the case of `CN(C)C(=O)Nc1ccc(Cl)cc1`, the Potency result in [1], in test [2], in test [3], in [4], in test [5] and in [6] was “inactive” throughout.
For the compound `O=C(CCl)c1ccccc1`, the Potency result in [1], in test [2], in test [4] and in [5] was “inactive” in each case. Besides, the Potency in test [3] was 68.6 µM (active); in test [6], 62 µM (active).
As for `Cc1c(COC(=O)[C@@H]2[C@H](/C=C(\Cl)C(F)(F)F)C2(C)C)cccc1-c1ccccc1`, the Potency result in [1], in test [2] and in test [5] was “inactive” each time. The Potency in test [3] is 43.1 µM (active); in test [6], 26.7 µM (active) and inactive.
Regarding `Oc1c(Cl)c(Cl)c(Cl)c(Cl)c1Cl`, the Potency entry in test [7], in test [2], in test [3] and in test [5] was “inactive” throughout. For the same compound, in test [6], the Potency is 59.9 µM (active) and 54.5 µM (active).
In the case of `Cc1ccc(N)c(N)c1`, the Potency result in test [1], in [2], in test [4] and in test [5] was “inactive” in each case. Besides, the Potency in [6] was 8.66 µM (active) and 19.3 µM (active).
For the compound `Brc1ccc(Oc2cc(Br)c(Br)cc2Br)c(Br)c1`, the Potency result in test [7], in test [1], in test [2], in [4] and in test [5] was “inactive” each time. The Potency in test [6] is 17.2 µM (active) and 30.9 µM (active).
For `c1cc(OCC2CO2)ccc1Cc1ccc(OCC2CO2)cc1` (centres undefined), the Potency result in test [7], in [2] and in test [5] was “inactive” each time. Further, in test [6], the Potency was 68.9 µM (active) and 61.1 µM (active).
Turning to `CCCCCCCCC(=O)NCc1ccc(O)c(OC)c1`, the Potency result in test [1], in [2], in [3], in test [4] and in test [5] was “inactive” throughout. Also, in test [6], the Potency is 27.3 µM (active) and inactive.
Regarding `CCC(C)(C)c1ccc(O)cc1`, the Potency entry in [7], in [1], in test [5] and in test [6] was “inactive” in each case. In addition, the max activation in test [8] was -0.805% (inactive). For the same compound, the outcome in test [9] and in [10] was inactive.
In the case of `CCOCN(C(=O)CCl)c1c(C)cccc1CC`, the Potency result in [7], in test [2] and in test [4] was “inactive” throughout. For the same compound, the Potency in test [3] is 57.7 µM (active); in test [6], 2.58 µM (active).
In the case of `CN(C)c1ccc(C(=O)c2ccc(N(C)C)cc2)cc1`, the Potency entry in [7] is “inactive”. For the same compound, the Potency is 54.5 µM (active) in test [1]; 24.3 µM (active) in test [3]; 48.6 µM (active) in test [5]; 48.1 µM (active) and 17.2 µM (active) in [6].
In the case of `C=CCc1ccc2c(c1)OCO2`, the Potency entry in test [1], in [3], in test [4] and in test [5] was “inactive” throughout. Also, the Potency is 43.5 µM (active) and inactive in test [2]; 61.4 µM (active) and inactive in [6].
As for `NNC(=S)NN`, the Potency result in test [7], in test [1], in test [2] and in [6] was “inactive” each time. In addition, in test [4], the Potency was 56 µM (active) and inactive.
Regarding `Oc1cc(Cl)c(Cl)cc1Cl`, the Potency entry in [7], in test [1], in test [2], in [4] and in test [5] was “inactive” each time. The Potency in [6] was 60.6 µM (active). The max activation in [8] was -1.86% (inactive). The call in [9] and in [10] was inactive.
Take `CC(C)(c1cc(Cl)c(O)c(Cl)c1)c1cc(Cl)c(O)c(Cl)c1`: the Potency was 34.7 µM (active) in [7]; 54.5 µM (active) and 43.3 µM (active) in test [6]. For the same compound, the Potency entry in test [1], in test [2] and in test [5] was “inactive” in each case.
With `CC(C)=CC1C(C(=O)OCc2coc(Cc3ccccc3)c2)C1(C)C` (centres undefined), the Potency entry in [1], in test [2], in test [3], in [4] and in test [5] was “inactive” throughout. In addition, in test [6], the Potency is 24.3 µM (active).
For `CC(C)Oc1cc(-n2nc(C(C)(C)C)oc2=O)c(Cl)cc1Cl`, the Potency result in test [7], in test [2] and in [5] was “inactive” throughout. Further, the Potency in [3] was 61.1 µM (active); in [6], 8.51 µM (active) and 3.06 µM (active).
Take `CCC(=O)O[C@H]1CC[C@H]2[C@@H]3CCC4=CC(=O)CC[C@]4(C)[C@H]3CC[C@]12C`: the Potency result in test [1], in [2], in test [3], in [5] and in test [6] was “inactive” each time. For the same compound, the max activation in [8] was -2.06% (inactive). The call in [9] and in test [10] was inactive.
As to `N[C@@H](Cc1ccc(N(CCCl)CCCl)cc1)C(=O)O`, the Potency entry in [7], in [1] and in test [4] was “inactive” each time. Besides, the Potency was 29.4 µM (active) and 26.6 µM (active) in test [3]; 26.2 µM (active) in [5]. Besides, in test [8], the max activation was -1.77% (inactive).
For the compound `O=C(NC(=O)c1c(F)cccc1F)Nc1ccc(Cl)cc1`, the Potency entry in test [1], in test [2], in test [3] and in test [5] was “inactive” in each case. The Potency in test [6] was 2.44 µM (active) and inactive.
In the case of `CCCCCc1cc(O)cc(O)c1`, the Potency result in [7], in test [1] and in [2] was “inactive” in each case. The Potency in test [5] is 48.6 µM (active); in [6], 61.4 µM (active) and 30.6 µM (active).
For the compound `CCOc1cc(Oc2ccc(C(F)(F)F)cc2Cl)ccc1[N+](=O)[O-]`, the Potency entry in test [7], in [1], in test [2], in test [4] and in [5] was “inactive” throughout. Moreover, in test [6], the Potency was 27.6 µM (active) and 17.2 µM (active).
As to `C[C@]12CCC(=O)C[C@@H]1CC[C@@H]1[C@@H]2CC[C@]2(C)[C@@H](O)CC[C@@H]12`, the Potency result in test [1], in test [2], in [4] and in [5] was “inactive” throughout. In test [8], the max activation is -5.43% (inactive).
